This passage reports Percent Effect results from ChEMBL document CHEMBL3988442, “University of Dundee, Small-Polar-MMV Screening Library” (2021).

Molecules are shown by their SMILES.

The target in test [1] is T1, Aspartate--tRNA(Asp/Asn) ligase (Mycobacterium tuberculosis (strain ATCC 25618 / H37Rv)) (UniProt P9WFW3). Further: in the data most compounds retested in dose-response had high values.
T1 sequence (whole entry): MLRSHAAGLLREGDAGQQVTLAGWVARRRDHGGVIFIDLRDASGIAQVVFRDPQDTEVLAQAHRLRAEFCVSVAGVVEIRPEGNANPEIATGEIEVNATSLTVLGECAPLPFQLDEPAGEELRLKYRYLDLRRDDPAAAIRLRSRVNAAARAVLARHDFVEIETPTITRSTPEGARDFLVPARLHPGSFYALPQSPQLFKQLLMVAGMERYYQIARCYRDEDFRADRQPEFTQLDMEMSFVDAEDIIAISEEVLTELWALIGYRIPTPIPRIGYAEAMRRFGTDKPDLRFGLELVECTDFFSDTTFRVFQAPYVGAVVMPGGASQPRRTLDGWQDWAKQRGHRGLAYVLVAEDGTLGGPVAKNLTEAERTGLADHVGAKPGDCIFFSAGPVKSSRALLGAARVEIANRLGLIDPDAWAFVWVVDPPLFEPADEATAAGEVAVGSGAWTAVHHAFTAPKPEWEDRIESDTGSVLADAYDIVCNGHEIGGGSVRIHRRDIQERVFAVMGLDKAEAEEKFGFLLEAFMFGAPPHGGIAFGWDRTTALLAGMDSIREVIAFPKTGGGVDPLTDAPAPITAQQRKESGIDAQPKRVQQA
The experiment in a line: Assay for Asp RNA synthetase-1 from Mycobacterium tuberculosis. In kind it is functional. Set-up: scale not given: direction of the effect not stated beside the values. The settings on record: 30 µM.

Test [2] has as its target Shiga toxin 2 (Escherichia coli O157:H7) (UniProt P09385+P09386). The experiment in a line: E. coli 0.157:H7 Shiga Toxin SOP - stx2 screening assay. In kind it is functional. Also noted: scale not given: direction of the effect not stated beside the values. The following applies: 30 µM.

Take `CC(C)(C)c1ncc(C(=O)NCCNC(=O)c2ccccc2)s1`: the Percent Effect turned out to be 1.94% in test [1] and 36.9% in test [2].
The like results for `CCn1ccnc1CN1CCN(CCOc2cccc(C#N)c2)CC1` were, in that order, -0.322% and -9.38%.
The like results for `O=C(c1cccc(CN2CCCC2)c1)N1CCCC(n2cncn2)C1` (stereo not drawn) were, in that order, 11.7% and 14%.
Taken in the same sequence, the figures for `CCc1nc(CN2CCCN(C(=O)C(C)n3ccnc3)CC2)cs1` (stereo not drawn) were -1.76% and 8.27%.
As to `CCc1nccn1C1CCCN(C(=O)CCc2nccs2)C1` (stereo not drawn), the Percent Effect in test [1] was determined as 2.69%; in test [2], 16.2%.
The like results for `COc1ccc(NC(=O)CNc2cccc3c2CCCC3)c(OC)c1` were, in that order, 1% and -28.6%.
As to `CN(C(=O)c1cccc(C(=O)NS(C)(=O)=O)c1)c1ccccc1`, the Percent Effect is 9.93% in test [1] and -20.1% in test [2].
The like results for `Cc1ccc(SCC(=O)NS(=O)(=O)c2ccc3c(c2)OCCO3)cc1` were, in that order, 3.3% and 21.2%.
`CN1C(=O)CC(c2cnn(C)c2)C12CCN(C(=O)C1CC=CC1)CC2` (stereo not drawn): the values for the Percent Effect in test [1] and in test [2] were -2.73% and -0.198%, respectively.
Taken in the same sequence, the figures for `COCC1CN(C(=O)COc2ccccc2)Cc2cn(C)nc21` (stereo not drawn) were 1.18% and 0.0839%.
Regarding `O=C(c1cccc2c1OCO2)N1CCCC(n2cccn2)C1` (stereo not drawn), the Percent Effect in test [1] was -0.706%; in test [2] it was 17.8%.
The like results for `O=C(c1ccc(F)c(F)c1)N1CCCC(Nc2ccc(F)cc2)C1` (stereo not drawn) were, in that order, 0.212% and 11.2%.
The like results for `CNc1cc(CCNC(=O)c2cccnc2)nc(-c2ccncc2)n1` were, in that order, -1.03% and 2.08%.
For the compound `COc1ccccc1CC(=O)N1CCCC(n2nc(C)cc2C)C1` (stereo not drawn), the Percent Effect in test [1] was -1.4%; in test [2], 10.9%.
In the case of `CN(C)CCO[C@H]1CN(Cc2cccc(C#N)c2)[C@@H]2COC[C@H]12`, the values for the Percent Effect in test [1] and in test [2] were 1.95% and -21.2%, respectively.
Regarding `CC(C)c1noc(C(C)N2CCN(Cc3ccsc3)CC2)n1` (stereo not drawn), the results for the Percent Effect in test [1] and in test [2] were -3.93% and 27.9%, respectively.
The like results for `COc1cccc(-c2noc(C3CCN(Cc4cccs4)C3)n2)c1` (stereo not drawn) were, in that order, -0.868% and -30%.
For `CC(NC(=O)c1cc(-c2cccc(Cl)c2)no1)C(=O)N1CCCC1` (stereo not drawn), the Percent Effect in test [1] is 0.15%; in test [2], -14.8%.
As to `CC(C)c1cc(NC(=O)CN2CCC(N3CCCCC3)CC2)on1`, the Percent Effect in test [1] is 0.301%; in test [2] it was -28.7%.
